# Experimental data: PubChem BioAssay AID463173 (ICCB-Longwood Screening Facility, Harvard Medical School, 2010)
# Hit rate of the full screen: of about 52,000 compounds, about 4,300 (8.3%) were called active. The full list was thinned out, with actives kept by preference. Values without a mark were called inactive. No stated cut-off is given here; in the data, active means survival mostly below about 52% (no sharp cut-off); inactive means mostly above about 56%.
# Tested on: DeltatarO mutant
# Experiment: growth inhibition of S. aureus wild type versus tarO mutant, primary screen, teichoic acid synthesis inhibitors, RN4220, OD600 (AID 463173)
# Conditions: OD600, 18 h, hits give low values, screened at 18.75 µg/mL (by protocol)
row,SMILES,survival
1,Cc1cccc(Nc2c(-c3ccsc3)nc3nc(C)cc(C)n23)c1,130%
2,COc1ccc(Cn2c(C(=O)O)c(CNC3CCC(C)CC3)c3ccc(C)cc32)cc1 (stereo unspecified),115%
3,COc1cccc(NC(=O)Cn2cc(C(=O)c3ccc(F)cc3)c(=O)c3cc(OC)ccc32)c1,92%
4,Cc1ccc(CCNC(=O)c2ccc(Cn3c(=O)c4cccn4c4cccnc43)cc2)cc1,52%
5,CCN(CC)CCNC(=O)CSc1nc2nc(C)c(Cc3ccccc3)c(C)n2n1,86%
6,O=C(CC1(O)C(=O)N(CCc2ccccc2)c2ccc(Br)cc21)c1ccccc1 (stereo unspecified),25% (active)
7,O=C1c2ccccc2-c2nc3ncnn3c(-c3ccc4c(c3)OCO4)c21,49% (active)
8,COc1ccccc1C(=O)NC(=O)Nc1ccc(-c2cc(C(F)(F)F)nn2-c2ccccc2)cc1,30% (active)
9,Cn1cnc(S(=O)(=O)N2CCC(C(=O)N3CCN(c4cccc(C(F)(F)F)c4)CC3)CC2)c1,106%
10,Cc1ccc(-c2nc3ncccc3o2)cc1NC(=O)c1cccc(OCC(C)C)c1,42% (active)
11,CCN(CC)C(=O)c1sc2c(c1C)c(=O)n(-c1ccc(Cl)c(Cl)c1)c(=O)n2Cc1cc(=O)n2ccccc2n1,112%
12,CC(=O)c1cccc(NC(=O)[C@H](Cc2ccccc2)N2Cc3ccccc3C2=O)c1,67%
13,Cc1ccc(C)c(Cn2c(-c3cccs3)nc3ccccc32)c1,-3% (active)
14,CCOC(=O)Cn1cnc2onc(-c3ccc(F)cc3)c2c1=O,141%
15,CCOc1cc(CNC(=O)C2CCN(c3nc4ccccc4[nH]3)CC2)cc(OCC)c1OCC,20% (active)
16,O=C1c2[nH]nc(-c3ccccc3O)c2C(c2cccc(Cl)c2)N1Cc1cccnc1 (stereo unspecified),65%
17,COc1ccc(S(=O)(=O)c2c(C)c(NS(=O)(=O)c3ccccc3)cc(C)c2O)cc1,67%
18,CNC(=O)C1CCC(Cn2c(=O)c3sccc3n(CC(=O)Nc3ccc(C)cc3C)c2=O)CC1 (stereo unspecified),87%
19,COc1ccc(C2c3c(-c4ccccc4O)n[nH]c3C(=O)N2Cc2ccco2)cc1 (stereo unspecified),1% (active)
20,CCOc1ccc(CCNC(=O)CCCc2cc(-c3ccc(OCC)cc3)on2)cc1,92%
21,CCC(=O)Nc1nnc(S(=O)(=O)N2c3ccccc3CC2C)s1 (stereo unspecified),92%
22,COc1ccc(C(=O)NCC(c2cccnc2)N2CCc3ccccc3C2)cc1 (stereo unspecified),77%
23,Cc1ccc(NC(=O)c2c(NC(=O)Cc3ccccc3)sc3c2CCC3)cc1,24% (active)

row,SMILES,survival
1,Cc1ccccc1-n1nc(CO)c(C(=O)NCCc2ccccc2)n1,86%
2,Cc1ccc(NC(=O)Nc2nc3c(s2)CCCCCC3)cc1C,69%
3,COc1ccc2cc(CNc3ccc(C)cc3)c(=O)n(CC(=O)Nc3ccc(C)cc3Cl)c2c1,102%
4,CC(=O)N1c2ccc(S(=O)(=O)NCC3CCC(C(=O)NCCC(C)C)CC3)cc2CC1C (stereo unspecified),102%
5,CCCOc1ccc(C(=O)NCC2OCCc3ccccc32)cc1 (stereo unspecified),49%
6,O=C(CSc1nccn1C1CCCC1)Nc1ccc(C(F)(F)F)cc1,101%
7,CCN1CCN(c2cc(C)c3cc(NC(=O)c4cc(OC)c(OC)c(OC)c4)ccc3n2)CC1,78%
8,CCc1ccc(OCC2c3cc(OC)c(OC)cc3CCN2C(=O)COc2ccccc2)cc1 (stereo unspecified),91%
9,CC(C)Oc1ccc(CSCCN)cc1,90%
10,COc1ccc(OCc2ccc(-c3nc(C#N)c(NCc4ccccc4)o3)o2)cc1,78%
11,CCS(=O)(=O)N1CCc2cc(C(=O)NCc3ccc(C)cc3)ccc21,82%
12,COc1ccc(OCC(=O)Nc2cc(-c3nc4ccccc4s3)ccc2C)cc1,45% (active)
13,O=C(Nc1ccc(-c2nc3cc(NC(=O)c4ccccc4Cl)ccc3o2)cc1)c1ccccc1Cl,83%
14,O=C(Nc1nnc(S(=O)(=O)N2CCCc3ccccc32)s1)c1ccccc1,27% (active)
15,COc1ccc(S(=O)(=O)N(C)C2CCCCC2)cc1,85%
16,CC(=O)c1cccc(NC(=O)c2nc(-c3ccccc3)n(-c3ccccc3C)n2)c1,76%
17,COc1cccc(-c2nc(CS(=O)(=O)CC(=O)Nc3cccc(C(C)=O)c3)c(C)o2)c1,71%
18,CCOc1ccccc1C(=O)Nc1ccc2nc(N(CC)CC)cc(C)c2c1,65% (active)
19,Cc1ccccc1OCCSc1nc2ccc(NC(=O)c3cccc(F)c3)cc2s1,100%
20,O=C(NCc1ccccc1)c1ccc(Cn2c(=O)c3cccn3c3cccnc32)cc1,108%
21,COc1ccc(Cn2c(C(=O)O)c(CNCc3cccc(OC)c3)c3ccc(C)cc32)cc1,74%
22,O=C(O)CSc1nc2ccccc2nc1N1CCCCC1,56%
23,CC1N=C2c3ccccc3N=C(SCC(=O)NCCc3ccccc3)N2C1=O (stereo unspecified),52% (active)

row,SMILES,survival
1,CCCOc1ccc(-c2nonc2NC(=O)c2cc(OC)c(OC)c(OC)c2)cc1OCCC,84%
2,Cc1c(Cl)cccc1-n1ncc(C(=O)NC2CCCC2)c1C1CCN(C(=O)OC(C)(C)C)CC1,102%
3,CCN1C2OC(C3OC4C(O3)N(CC)S(=O)(=O)N4CC)OC2N(CC)S1(=O)=O (stereo unspecified),73%
4,CN1CCN(S(=O)(=O)c2cccc(S(=O)(=O)c3ccc(Cl)c(Cl)c3)c2)CC1,102%
5,O=C(CCSCc1ccccc1Cl)NCCc1ccccc1,71%
6,COC(=O)c1c(NC(=O)COc2cccc(C(F)(F)F)c2)sc2c1CCCC2,49%
7,CCc1ccc(OCC(=O)Nc2ccc3c(c2)c2ccccc2n3CC)c(Br)c1,6% (active)
8,Cc1cc(C(=O)c2cccs2)c(N)s1,33% (active)
9,O=C(Nc1ccc(N2CCC(N3CCCCC3)CC2)c(C(=O)O)c1)c1ccccc1,96%
10,CC(C)CCNC(=O)Cn1c(-c2cccs2)cc2cc(F)ccc21,94%
11,Cc1ccc(-n2c(C)nc3c(cnn3-c3ccccc3C)c2=O)cc1F,120%
12,CCC(=O)N1CCc2cc(Br)cc(S(=O)(=O)CCC(=O)N3CCN(c4ccccc4F)CC3)c21,80%
13,CCN(c1ccccc1)S(=O)(=O)c1nnc(NC(=O)C2CCCCC2)s1,48% (active)
14,Cc1cc(=O)[nH]c(Nc2nc3ccccc3[nH]2)n1,71%
15,Cc1ccc(N2CC3=C(C2=O)C(c2ccc(Br)cc2)NC(=O)N3C)cc1 (stereo unspecified),74%
16,CCOc1ccc(NC(=O)c2cc(S(=O)(=O)N3CCOCC3)ccc2F)cc1,89%
17,CCOC(=O)c1sc(NC(=O)/C=C/c2ccc(C(C)C)cc2)c(C(=O)OCC)c1C,52%
18,CCOC(=O)c1cnc2c(Cl)cc(Cl)cc2c1Nc1cc(C(=O)O)ccc1C,60%
19,O=C(Nc1cccc2cccnc12)c1ccc(-c2cccc(Cl)c2)o1,3% (active)
20,CC(C)N(Cc1nc(-c2ccc(Cl)cc2)no1)C(=O)c1ccc(C(C)(C)C)cc1,-1% (active)
21,O=C(O)c1c(-c2ccccc2)oc2ccc(OCc3ccc(Cl)c(Cl)c3)cc12,-1% (active)
22,Cc1cc(C)c2c(=O)cc(C(=O)Nc3ccc(S(=O)(=O)N(C)Cc4ccccc4)cc3)oc2c1,61%
23,Cc1nn(C(=O)c2ccc(Cl)cc2)c(C)c1S(=O)(=O)N1CCOCC1,91%

row,SMILES,survival
1,COc1ccc2[nH]c(C)c(CCNS(=O)(=O)c3cc(F)ccc3OC)c2c1,57%
2,CC1=Nc2cc(C(=O)NC3CCC(C)CC3)ccc2Sc2c(C)ccc(C)c21 (stereo unspecified),73%
3,Cn1c(NCc2cccc(Cl)c2)nc2ccccc21,104%
4,Cc1ccc(NC(=O)NCCOCCn2c(=O)oc3ccccc32)cc1C,86%
5,Cc1ccc(CNC(=O)CSc2ncc(S(=O)(=O)c3ccc(C)c(Cl)c3)c(=O)[nH]2)cc1,77%
6,Cc1c(C(=O)NCc2ccc(Cl)cc2)sc2nc3n(c(=O)c12)CCCC3,95%
7,CCCC(=O)NCCc1nc2ccccc2n1Cc1c(F)cccc1Cl,69%
8,Cc1ccc2sc(N3CCN(C(=O)CCS(=O)(=O)c4ccc(Cl)cc4)CC3)nc2c1C,64%
9,C=CCC1N(c2ccccc2)C(=O)C2C(C(=O)O)C3C=CC21O3 (stereo unspecified),103%
10,Cc1nn(C)c2c1c(-c1ccccc1)cc(=O)n2C(C)C(=O)NCCc1ccc(Cl)cc1 (stereo unspecified),99%
11,Cc1c(NC(=O)c2cc(-c3ccc(Cl)cc3)on2)c(=O)n(-c2ccccc2)n1C,121%
12,O=C(CSc1nc2ccccc2nc1Cc1ccc(F)cc1)Nc1ccc2c(c1)OCO2,52% (active)
13,CCOC(=O)c1ccc2nc(C)cc(Nc3cccc(C(=O)O)c3)c2c1,173%
14,COc1ccc2nc(NC(=O)c3nc(S(=O)(=O)Cc4cccc(C)c4)ncc3Cl)sc2c1,49%
15,CCC1=NN(C(=O)Cc2ccccc2)C(O)(c2ccccc2)C1 (stereo unspecified),77%
16,Cc1cc(C)c(S(=O)(=O)NCC(c2ccco2)N2CCOCC2)c(C)c1 (stereo unspecified),89%
17,COc1ccc(-c2cn3c(n2)sc2cc(C(=O)NCc4ccccc4)ccc23)cc1,63%
18,CCOc1ccc(Nc2c(S(=O)(=O)c3ccc(Cl)cc3)cnc3ccc(OCC)cc23)cc1,66%
19,Cc1nn2c(C)c(C(=O)NCc3cccc(Br)c3)cnc2c1-c1ccccc1,66%
20,COc1cc(Cl)c(C)cc1NC(=O)CCc1c(C)nc2c3cccnc3nn2c1C,87%
21,CC1CCCCN1CCCNC(=O)c1cc(Sc2ccc(Cl)cc2)nc2ccccc12 (stereo unspecified),94%
22,Cc1ccc(Cn2c(CNC(=O)c3ccc(Cl)c([N+](=O)[O-])c3)nc3cccnc32)cc1,88%
